Inhibition data for 60 compounds are collected here from PubChem BioAssay AID588726 (The Scripps Research Institute Molecular Screening Center, 2011).

Out of some 360,000 compounds screened, about 8,200 (2.3%) were called active. Rule as the data show it: active = inhibition above about 27%; inactive = the rest. Many of the other results were omitted from the sample, so actives are more common in it than they were.

For the assay, the target named is Fructose-bisphosphate aldolase (Mycobacterium tuberculosis (strain ATCC 25618 / H37Rv)) (UniProt P9WQA3). As to the kind of experiment: M. tuberculosis aldolase activity blockers – biochemical, fluorescence, strain H37Rv, primary screen (AID 588726).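 Also: 0% = vehicle and 100% = reference inhibitor.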 The following applies: purified M. tuberculosis FBA, fluorescence read-out, at 1 µM, hits give high values.
Chain of Fructose-bisphosphate aldolase (Mycobacterium tuberculosis (strain ATCC 25618 / H37Rv)) (P9WQA3 whole entry, looked up): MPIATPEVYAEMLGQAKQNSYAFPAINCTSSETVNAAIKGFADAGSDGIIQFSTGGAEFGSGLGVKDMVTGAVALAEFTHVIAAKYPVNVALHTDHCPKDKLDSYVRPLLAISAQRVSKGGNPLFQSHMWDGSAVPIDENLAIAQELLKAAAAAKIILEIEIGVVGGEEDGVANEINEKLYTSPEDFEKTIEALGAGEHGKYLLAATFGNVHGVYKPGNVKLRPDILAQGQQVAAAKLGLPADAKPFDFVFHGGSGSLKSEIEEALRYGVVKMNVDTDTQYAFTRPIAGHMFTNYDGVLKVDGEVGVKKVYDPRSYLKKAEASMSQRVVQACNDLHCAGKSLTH
Take `c1cnc(NC2C3CC4CC(C3)CC2C4)nc1` (stereo not given): the inhibition (as a rule, the drop in the measured response relative to a control, in per cent) is 1.67% (inactive).

Take `COc1ccc(CCNC(=O)C2CC3Cn4c(nc5cc(C)c(C)cc54)C3N2C)cc1` (stereo not given): the inhibition was 1.06% (inactive).

As to `COc1ccc(-n2cc(CNC3CCOCC3)c(-c3cccc(F)c3)n2)cc1`, the inhibition is 50.5% (active).

Turning to `CC(C)Cc1ccc(-c2cc3nc(NCc4cccc(Cl)c4)ccn3n2)cc1`, the inhibition was 14.9% (inactive).

In the case of `CC(Sc1nnc(-c2ccccc2F)n1C1CC1)C(N)=O` (stereo not given), the inhibition was -0.8% (inactive).

As to `COc1cc2c(cc1OC)CC1(CCCCC1)N=C2`, the inhibition was 45% (active).

For the compound `O=C1NC(=O)C(c2ccc(Cl)cc2)N1` (stereo not given), the inhibition was 3.68% (inactive).

For `CC1CCCN(c2ccc(C(=O)NCCc3ccccc3)cn2)C1` (stereo not given), the inhibition was 2.27% (inactive).

With `CCCNc1ncnc2sc(C)c(C)c12`, the inhibition was 2.22% (inactive).

Consider `CC(=O)C1=C(C)NC(C)=C(C(C)=O)C1c1cn(-c2ccccc2)nc1-c1cccs1`, for which the inhibition was 0.45% (inactive).

With `COc1ccc(-c2cc(C(=O)NCCCN3CCOCC3)no2)cc1`, the inhibition was 3.9% (inactive).

Regarding `C#CCNC(=O)C1=C[C@@H](c2ccccc2)[C@H](CCCO)[C@@H](OCC)O1`, the inhibition is 0.54% (inactive).

On to `N#Cc1ccccc1NC(=O)c1cccc(COc2ccc(Cl)cc2Cl)c1`, for which the inhibition is -1.7% (inactive).

Turning to `CC/C(=N\NC(=O)c1c(C)nc2ccccn12)c1ccc(Cl)cc1`, the inhibition is 1.77% (inactive).

For `CCOC(=O)N1CCN(C(=O)c2cc3c(ccc4ccccc43)oc2=O)CC1`, the inhibition was 48.8% (active).

With `OCC(O)CN(c1ccccc1)c1ccccc1` (stereo not given), the inhibition was 5.53% (inactive).

In the case of `O=C(CN1CCN(S(=O)(=O)c2ccc(Cl)s2)CC1)N1CCCCC1`, the inhibition was 5.01% (inactive).

Turning to `CCOc1ccc2nc(NCCNS(=O)(=O)c3ccccc3)c(C#N)cc2c1`, the inhibition is 40.1% (active).

`COc1ccc(-c2ccc(C(=O)NCCN3CCOCC3)c3occc23)c(C)c1`: the inhibition was 88.1% (active).

Take `CCCc1cc(=O)oc2c(C)c(OC(C)C(=O)NCC(O)c3ccccc3)ccc12` (stereo not given): the inhibition is 18.1% (inactive).

As for `CCc1nc2ccccc2c(C(=O)OC2CCCCC2=O)c1C` (stereo not given), the inhibition is 0.09% (inactive).

Consider `CC(c1nnc(SCC(=O)Nc2sccc2C#N)n1-c1ccc(Cl)cc1)N(C)C` (stereo not given), for which the inhibition was -0.06% (inactive).

With `CCc1nc2c(OCCOc3ccccc3)cccn2c1N(C)C(=O)c1ccc(OC)cc1`, the inhibition is 1.06% (inactive).

On to `O=C(COc1ccc2ccc(=O)oc2c1)NCC(O)c1ccccc1` (stereo not given), for which the inhibition is 15.9% (inactive).

As to `CCOc1ccc(C2C3=C(CCCC3=O)N(CC(=O)O)C3=C2C(=O)CCC3)cc1`, the inhibition is 39.2% (active).

`O=C(NCc1ccc(F)cc1)c1cc(C2CCCCN2C(=O)C2CCCCC2)on1` (stereo not given): the inhibition was -0.56% (inactive).

As to `COc1cccc2cc(S(=O)(=O)c3ccc(C)cc3)/c(=N/NS(=O)(=O)c3ccc(C)cc3)oc12`, the inhibition was -1.11% (inactive).

For the compound `OCC1(CO)CC2(C1)CC(CO)(CO)C2`, the inhibition is 0.01% (inactive).

As for `CC(=O)c1cccc(NC(=O)COc2ccc(S(=O)(=O)N3CCOCC3)cc2)c1`, the inhibition was -1.21% (inactive).

`O=C(NCCc1ccccc1)C(=O)NCC1OCCN1S(=O)(=O)c1cccs1` (stereo not given): the inhibition is 0.89% (inactive).

With `Cc1nc(-c2ccccc2)sc1-c1nnc(C2CC2)o1`, the inhibition is 18.1% (inactive).

With `Cc1nc2ccc(C(=O)N3CCSCC3)cc2s1`, the inhibition is -8.83% (inactive).

For `CCS(=O)(=O)Nc1ccc(C2=NN(S(=O)(=O)c3ccc(F)cc3)C(c3ccco3)C2)cc1` (stereo not given), the inhibition is -0.61% (inactive).

Consider `O=C(O)CSc1nccn1-c1cccc(Cl)c1`, for which the inhibition was 3.31% (inactive).

Consider `Cc1ccc(S(=O)(=O)N(C)CC(=O)OCC(=O)N2CC(=O)Nc3ccccc32)cc1`, for which the inhibition is 0.54% (inactive).

For the compound `O=C(CN(C(=O)c1nsc(Cl)c1Cl)c1cccc(F)c1)NC1CCCC1`, the inhibition is 0.07% (inactive).

On to `CCOC(=O)c1cc(C)sc1NC(=O)C1CCC1`, for which the inhibition was 4.25% (inactive).

As to `O=c1c(-c2ccccc2)coc2c(CN3CCOCC3)c(O)ccc12`, the inhibition was 36.3% (active).

Consider `O=C(NCCN1CCOCC1)c1cc(-c2cccs2)nc2ccccc12`, for which the inhibition was 67.9% (active).

On to `CN1C(=O)C2(OCCCO2)c2cc(Cl)ccc21`, for which the inhibition is 1.91% (inactive).

`O=C(c1ccccc1)c1cc(-c2ccccn2)c(N2CCOCC2)s1`: the inhibition is -4.69% (inactive).

Take `CC/C(=C\c1ccc(Cl)cc1)c1ccncc1`: the inhibition was -2.63% (inactive).

For the compound `CCCCCC1CC(COc2ccccc2)OC1=O` (stereo not given), the inhibition was -2.11% (inactive).

In the case of `COc1ccc(C2c3c(C)nn(-c4ccccc4)c3NC(=O)N2c2ccccc2)cc1` (stereo not given), the inhibition is -0.42% (inactive).

Turning to `Cc1cc(-c2ccccc2)nc(N2CCC(C(=O)NC34CC5CC(CC(C5)C3)C4)CC2)n1`, the inhibition is 170% (active).

Turning to `CCOC(=O)c1cc(=O)c2ccc(OCc3ccccc3)cc2o1`, the inhibition is 2.55% (inactive).

As to `Cc1ccc(Cc2c(-c3ccc(C)cc3)nc3c4ccccc4ccn23)cc1`, the inhibition was 4.37% (inactive).

In the case of `O=S(=O)(NCCSc1ccccn1)c1ccc(Cl)cc1`, the inhibition was -1.18% (inactive).

On to `c1ccc2c(c1)CSc1sccc1C2=C1CCNCC1`, for which the inhibition is 4.51% (inactive).

`CCOC(=O)CSc1nc2c(c(=O)n(Cc3ccccc3Cl)c(=O)n2C)n1C`: the inhibition is 88% (active).

As to `O=C(Nc1nnc(C2=COCCO2)o1)c1ccc([N+](=O)[O-])s1`, the inhibition was -5.53% (inactive).

As for `O=C(NC1CCCC1)C(c1ccco1)N(C(=O)c1ccco1)c1ccc(F)cc1` (stereo not given), the inhibition is -0.27% (inactive).

For the compound `CCNC(=O)CC1C(=O)N(c2ccc(F)cc2)C(=O)N1Cc1cccs1` (stereo not given), the inhibition is -3.21% (inactive).

Regarding `CC(C)(C)CC(=O)Nc1nc(C(N)Cc2ccc(C(F)(F)F)cc2)cs1` (stereo not given), the inhibition was -1.2% (inactive).

As for `CCn1ccnc1CN1CCCC(C(=O)c2ccc3c4c(cccc24)CC3)C1` (stereo not given), the inhibition was 8.92% (inactive).

On to `O=c1c(-c2ccccc2)coc2cc(O)ccc12`, for which the inhibition is 32.2% (active).

With `CCCCNC(=O)N1CCCC(N(C)CCc2ccc(OC)c(OC)c2)C1` (stereo not given), the inhibition was 3% (inactive).

With `CC(=O)c1cccc(-n2nnnc2SCC(=O)NNC(=O)C2CCCCC2)c1`, the inhibition is 3.69% (inactive).

Consider `O=C(c1ccc(Cl)s1)N(Cc1nnc(-c2ccccc2Cl)o1)C1CC1`, for which the inhibition was -1.65% (inactive).

Regarding `O=C(Nc1nncs1)c1ccccc1NS(=O)(=O)c1cccs1`, the inhibition is 75% (active).
